Laboratory results: the supplement of paper PMC12494721
Where a name gives a salt, the structure may show the parent alone.

Tests used:
Conditions in all cases: incubation time: 27 h, anaerobic, 37 °C;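 for the amine columns active = adjusted P below 0.05 in both replicates with a change the same way and a mean fold change under 0.8 or over 1.25; inactive = the rest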
[1] = tested on: Clostridium sporogenes DSM 1664; assay: growth (OD595) fold change vs plate DMSO controls (fold change (ratio)); higher = more growth
Outline: (§1)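 Anaerobic 27 h, 37 °C mGAM 96-well cultures were shaken, then read for absorbance at 595 nm. Values were blank-subtracted and corrected for compound background using 20 µM compound solutions in water. A calibration factor of 5 converted them to OD. Growth is the fold change versus the median of plate DMSO controls. Fold changes above 1.5 were set to NA, and values are the mean of 2 biological replicates.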

[2] = tested on: Escherichia coli IAI1; assay: as above
Outline: as §1

[3] = tested on: Klebsiella aerogenes DSM 30053; assay: as above
Outline: as §1

[4] = tested on: Ruminococcus gnavus DSM 108212; assay: as above
Outline: as §1

[5] = tested on: Klebsiella aerogenes DSM 30053; assay: fold change of Histamine concentration vs plate DMSO controls (fold change (ratio)); higher = more amine produced, active = hit call of the paper (significant change in both replicates, either direction)
Outline: (§2)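 Using LC–triple-quadrupole MS with dynamic MRM, amines were quantified against external calibration curves and corrected for drift within each batch. Samples were whole anaerobic mGAM cultures of four gut strains, grown 27 h at 37 °C from OD 0.1 before 1:1 dilution, extracted with cold acetonitrile/methanol containing 0.1% formic acid and centrifuged. Compounds were present at 20 µM final (sweeteners at 50 µM final). The numbers are fold changes versus plate DMSO controls, each the mean of 2 biological replicates.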

[6] = tested on: Clostridium sporogenes DSM 1664; assay: fold change of Tryptamine concentration vs plate DMSO controls (fold change (ratio)); higher = more amine produced, active = hit call of the paper (significant change in both replicates, either direction)
Outline: as §2

[7] = tested on: Ruminococcus gnavus DSM 108212; assay: as above
Outline: as §2

[8] = tested on: Escherichia coli IAI1; assay: fold change of Putrescine concentration vs plate DMSO controls (fold change (ratio)); higher = more amine produced, active = hit call of the paper (significant change in both replicates, either direction)
Outline: as §2

[9] = tested on: Klebsiella aerogenes DSM 30053; assay: as above
Outline: as §2

[10] = tested on: Escherichia coli IAI1; assay: fold change of Cadaverine concentration vs plate DMSO controls (fold change (ratio)); higher = more amine produced, active = hit call of the paper (significant change in both replicates, either direction)
Outline: as §2

[11] = tested on: Klebsiella aerogenes DSM 30053; assay: as above
Outline: as §2

[12] = tested on: Ruminococcus gnavus DSM 108212; assay: fold change of 2-Phenylethylamine concentration vs plate DMSO controls (fold change (ratio)); higher = more amine produced, active = hit call of the paper (significant change in both replicates, either direction)
Outline: as §2

| SMILES | growth [1] | growth [2] | growth [3] | growth [4] | fold change of Histamine concentration [5] | fold change of Tryptamine concentration [6] | fold change of Tryptamine concentration [7] | fold change of Putrescine concentration [8] | fold change of Putrescine concentration [9] | fold change of Cadaverine concentration [10] | fold change of Cadaverine concentration [11] | fold change of 2-Phenylethylamine concentration [12] |
| --- | --- | --- | --- | --- | --- | --- | --- | --- | --- | --- | --- | --- |
| COCCCC/C(=N\OCCN)c1ccc(C(F)(F)F)cc1 [Fluvoxamine maleate] (20 µM) | 1.2 | 0.976 | 0.994 | 0.962 | 0.985 (inactive) | 1.03 (inactive) | 0.982 (inactive) | 1.02 (inactive) | 0.987 (inactive) | 0.985 (inactive) | 0.997 (inactive) | 1.02 (inactive) |
| C[C@H](CCC(=O)O)[C@H]1CC[C@H]2[C@@H]3CC[C@@H]4C[C@H](O)CC[C@]4(C)[C@H]3CC[C@]12C [Lithocholic acid] (20 µM) | 1.13 | 1.01 | 1.19 | 0.903 | 0.9 (inactive) | 1.03 (inactive) | 1.05 (inactive) | 1.06 (inactive) | 0.999 (inactive) | 0.975 (inactive) | 1.03 (inactive) | 1.09 (inactive) |
| C=C(C)[C@@H]1CC=C(/C=N/O)CC1 [Perillartine] (50 µM) | 1.04 | 1.04 | 1.09 | 1.11 | 0.933 (inactive) | 1.02 (inactive) | 1 (inactive) | 0.985 (inactive) | 1.03 (inactive) | 0.99 (inactive) | 1.02 (inactive) | 1 (inactive) |
| CCN1CCC[C@H]1CNC(=O)c1c(O)c(Cl)cc(Cl)c1OC [Raclopride] (20 µM) | 1.03 | 1.25 | 0.996 | 0.999 | 0.961 (inactive) | 1.06 (inactive) | 1 (inactive) | 1.19 (inactive) | 0.97 (inactive) | 0.944 (inactive) | 0.983 (inactive) | 0.991 (inactive) |
| CN1CCN(CCCN2c3ccccc3Sc3ccc(S(=O)(=O)N(C)C)cc32)CC1 [Thioproperazine dimesylate] (20 µM) | 0.886 | 0.986 | 1.12 | 1.15 | 0.898 (inactive) | 1.03 (inactive) | 0.963 (inactive) | 0.969 (inactive) | 0.976 (inactive) | 0.99 (inactive) | 1.01 (inactive) | 1.06 (inactive) |
| OCCN1CCN(CCCN2c3ccccc3Sc3ccc(Cl)cc32)CC1 [Perphenazine] (20 µM) | 1.05 | 0.856 | 0.838 | 0.94 | 1.07 (inactive) | 0.999 (inactive) | 0.897 (inactive) | 1.02 (inactive) | 1.02 (inactive) | 1.01 (inactive) | 0.999 (inactive) | 0.892 (inactive) |
| Cc1ccc(C(=O)c2ccc(CC(=O)O)n2C)cc1 [Tolmetin sodium salt dihydrate] (20 µM) | 1.12 | 0.976 | 1.01 | 0.976 | 1.05 (inactive) | 1 (inactive) | 0.958 (inactive) | 0.949 (inactive) | 1.01 (inactive) | 1 (inactive) | 1 (inactive) | 0.913 (inactive) |
| CCOC(=O)C1=C(C)NC(C)=C(C(=O)OC)C1c1cccc([N+](=O)[O-])c1 (stereo not drawn) [Nitrendipine] (20 µM) | 1.04 | 1.01 | 1.02 | 1.06 | 1.08 (inactive) | 0.947 (inactive) | 0.911 (inactive) | 1.09 (inactive) | 0.993 (inactive) | 1.01 (inactive) | 1.01 (inactive) | 0.913 (inactive) |
| COc1cc([S+](C)[O-])ccc1-c1nc2cccnc2[nH]1 (stereo not drawn) [Sulmazole] (20 µM) | 0.885 | 0.999 | 0.98 | 1.1 | 0.922 (inactive) | 0.944 (inactive) | 1.19 (inactive) | 0.951 (inactive) | 0.952 (inactive) | 1.02 (inactive) | 1.05 (inactive) | 1.38 (inactive) |
| CC(=O)Nc1ccccc1 [Acetanilide] (20 µM) | 1.1 | 0.998 | 1 | 0.941 | 1.01 (inactive) | 1.03 (inactive) | 1.02 (inactive) | 1.04 (inactive) | 1.02 (inactive) | 0.982 (inactive) | 1.01 (inactive) | 1.05 (inactive) |
| O=C(O)c1ccccc1C(=O)Nc1ccc(S(=O)(=O)Nc2nccs2)cc1 [Phthalylsulfathiazole] (20 µM) | 0.901 | 0.981 | 0.96 | 1.09 | 1 (inactive) | 1.1 (inactive) | 0.948 (inactive) | 1.03 (inactive) | 1.01 (inactive) | 1.04 (inactive) | 0.987 (inactive) | 0.919 (inactive) |
| CC(C)NCC(O)COc1ccc(COCCOC(C)C)cc1 (stereo not drawn) [Bisoprolol hemifumarate] (20 µM) | 1.1 | 0.975 | 0.97 | 0.79 | 0.965 (inactive) | 1.2 (inactive) | 1.09 (inactive) | 1 (inactive) | 0.846 (inactive) | 0.99 (inactive) | 1.13 (inactive) | 1.09 (inactive) |
| Cc1ccsc1C(=CCCN1CCC[C@@H](C(=O)O)C1)c1sccc1C [Tiagabine hydrochloride] (20 µM) | 1.03 | 0.984 | 1.05 | 1.01 | 0.968 (inactive) | 0.999 (inactive) | 0.971 (inactive) | 1.03 (inactive) | 1.02 (inactive) | 1.01 (inactive) | 1.01 (inactive) | 0.927 (inactive) |
| OC[C@H]1O[C@H](O[C@H]2O[C@H](CO)[C@@H](O)[C@H](O)[C@H]2O)[C@H](O)[C@@H](O)[C@@H]1O [Trehalose] (50 µM) | 0.902 | 1.07 | 1.03 | 1.06 | 0.94 (inactive) | 1.16 (inactive) | 1.09 (inactive) | 1 (inactive) | 0.901 (inactive) | 0.831 (inactive) | 1.06 (inactive) | 1.15 (inactive) |
| O=C(O[C@@H]1C[C@@H]2C[C@H]3C[C@H](C1)N2CC3=O)c1c[nH]c2ccccc12 [Dolasetron mesilate] (20 µM) | 0.968 | 0.994 | 0.986 | 1.07 | 0.981 (inactive) | 1 (inactive) | 1.02 (inactive) | 0.942 (inactive) | 0.991 (inactive) | 0.979 (inactive) | 0.989 (inactive) | 1.04 (inactive) |
| CCN(CC)C(=S)SSC(=S)N(CC)CC [Disulfiram] (20 µM) | 1.03 | 0.988 | 0.991 | 1.38 | 1.06 (inactive) | 0.992 (inactive) | 1 (inactive) | 1.09 (inactive) | 1.03 (inactive) | 0.969 (inactive) | 1 (inactive) | 0.955 (inactive) |
| Cc1ccc(C(C)NC(=O)[C@@H](NC(=O)OC(C)C)C(C)C)cc1 (stereo partly drawn) (20 µM) | 1.07 | 1.02 | 1.04 | 0.999 | 1.02 (inactive) | 1.02 (inactive) | 1.03 (inactive) | 0.974 (inactive) | 1 (inactive) | 1.03 (inactive) | 1.02 (inactive) | 1.07 (inactive) |
| NS(=O)(=O)c1cc2c(cc1Cl)NCNS2(=O)=O [Hydrochlorothiazide] (20 µM) | 0.895 | 1.06 | 0.998 | 1.03 | 1.06 (inactive) | 0.949 (inactive) | 1.11 (inactive) | 1.04 (inactive) | 1 (inactive) | 0.915 (inactive) | 1.11 (inactive) | 1.27 (active) |
| COC(=O)Nc1nc2cc(C(=O)c3ccc(F)cc3)ccc2[nH]1 [Flubendazol] (20 µM) | 0.949 | 1.04 | 1.12 | 1.04 | 0.979 (inactive) | 1 (inactive) | 0.934 (inactive) | 0.943 (inactive) | 1.02 (inactive) | 0.956 (inactive) | 1.01 (inactive) | 0.919 (inactive) |
| COC(=O)Nc1nc2cc(Sc3ccccc3)ccc2[nH]1 [Fenbendazole] (20 µM) | 1 | 1.08 | 0.98 | 1.09 | 1.07 (inactive) | 0.986 (inactive) | 1 (inactive) | 1.05 (inactive) | 1.03 (inactive) | 0.967 (inactive) | 0.991 (inactive) | 1.02 (inactive) |
| O=C1[C@H](CC[C@H](O)c2ccc(F)cc2)[C@@H](c2ccc(O)cc2)N1c1ccc(F)cc1 [Ezetimibe] (20 µM) | 1.3 | 1.1 | 1.02 | 0.955 | 0.972 (inactive) | 0.796 (inactive) | 0.858 (inactive) | 1.02 (inactive) | 1 (inactive) | 0.987 (inactive) | 0.992 (inactive) | 0.832 (inactive) |
| Cc1c(N(C)C)c(=O)n(-c2ccccc2)n1C [Amidopyrine] (20 µM) | 0.923 | 1.02 | 0.997 | 1.18 | 0.997 (inactive) | 0.979 (inactive) | 1.16 (inactive) | 0.995 (inactive) | 0.986 (inactive) | 0.985 (inactive) | 1.03 (inactive) | 1.19 (inactive) |
| CN(CCOc1ccc(CC2SC(=O)NC2=O)cc1)c1ccccn1 (stereo not drawn) [Rosiglitazone hydrochloride] (20 µM) | 1.05 | 1.15 | 0.983 | 1.05 | 0.998 (inactive) | 1.06 (inactive) | 1.08 (inactive) | 1.17 (inactive) | 0.993 (inactive) | 0.926 (inactive) | 1.03 (inactive) | 1.12 (inactive) |
| Cn1cc(C(=O)Nc2ccccc2-c2cc(F)c(F)c(F)c2)c(C(F)F)n1 (20 µM) | 1.04 | 0.97 | 0.98 | 0.98 | 1.02 (inactive) | 1.03 (inactive) | 0.986 (inactive) | 1.02 (inactive) | 1.02 (inactive) | 1.01 (inactive) | 0.989 (inactive) | 0.966 (inactive) |
